The structures appear in SMILES notation. “And” between values parts separate entries of the source, which are not always exact repeats. Equal values may be shown once. A number with no mark means an inactive call. Results filed as inconclusive are left out. The source made the active and inactive calls. Unless noted, the call rests on the fitted dose curve; in most records, active means well fitted curve in the direction sought with a large enough effect; inconclusive means small, poorly fitted or top-dose-only effect, or another doubt; inactive means no such curve, though single readings can be large; an effect the other way counts as inactive or inconclusive.

Results on 16 compounds are retold here after PubChem BioAssay (NCATS).

A short description of test [1]: Cell Viability - BJ (AID 421; calls by dose curve;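 further: potency means the concentration at half of the fitted maximal effect; cells exposed to compound for 40 hours at 37 °C before readout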). The note with it: BJ fibroblast viability, qHTS. The essentials: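 Cytotoxicity as drop in intracellular ATP (CellTiter-Glo, 20 min RT) after 40 hr compound exposure of BJ fibroblasts at 37 °C. Titrations scaled between DMSO and 100 uM tamoxifen, Hill-fitted for AC50.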
In general terms: Quantitative high-throughput screening tests each substance at several concentrations.

A short description of test [2]: Cell Viability - Jurkat (AID 426;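 active means dose-dependent loss of cell ATP signal giving a full or clear fitted curve, ranked by lower potency value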; further: potency means the concentration at half of the fitted maximal effect). The note with it: qHTS. The essentials: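 Jurkat (clone E6-1, human T-cell leukemia) cells, 5000/well in complete medium, were exposed to compound for 40 hr at 37 °C. Viability was read as intracellular ATP by CellTiter-Glo luminescence; AC50 came from Hill fits of concentration-response data.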
Test [3] can be described thus: Cell Viability - HepG2 (AID 433; calls by dose curve;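 further: potency means the concentration at half of the fitted maximal effect; potency for ATP loss meaning cytotoxicity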). The note with it: qHTS. In a few lines: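 Read-out is luciferase-based quantitation of cellular ATP as a measure of viable HepG2 cells after 40 h treatment at 37 °C. Signal decrease is scaled between DMSO-only and 100 uM tamoxifen controls, with AC50 fitted by the Hill equation.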
A short description of test [4]: Cell Viability - MRC5 (AID 434; calls by dose curve;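 further: potency means the concentration at half of the fitted maximal effect; potency reflects cytotoxicity seen as loss of intracellular ATP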). The note with it: MRC5 lung fibroblast viability, qHTS. The essentials:
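MRC5 normal human lung fibroblasts, 1500 cells/well, exposed to compound for 40 hr at 37 C. Cellular ATP was read by CellTiter-Glo luminescence; data normalized to DMSO and 100 uM tamoxifen, with AC50 from Hill fits.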

Test [5] can be described thus: Cell Viability - SK-N-SH (AID 435; calls by dose curve;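 further: potency means the concentration at half of the fitted maximal effect; compound exposure lasted 40 h at 37 °C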). The note with it: SK-N-SH neuroblastoma cell viability qHTS. In a few lines: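 Luminescent ATP signal served as the viability read-out after 40 hours of compound treatment of human neuroblastoma SK-N-SH cells. Concentration-response data, scaled between DMSO and 100 uM tamoxifen, gave AC50 values by standard Hill modeling.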
In test [6] the target is Mitogen-activated protein kinase 10 (Mus musculus) (UniProt Q61831). Description: JNK3 AlphaScreen Assay (AID 530; active means well fitted curve in either direction with a large enough effect, not every such curve was filed as active;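 further: kinase came from lysate of stimulated human HepG2 cells; signal reports phosphorylation of biotinylated GST-cJun 1-79 at Ser73 with 10 µM ATP; on the % scale 0 is the no-effect control and ±100 the full control effect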). The note with it: JNK3 lysate, c-Jun phosphorylation; series mostly up to 57.1 µM. In a few lines:
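qHTS format: compounds tested as titrations against IL-1beta/TNF-alpha-activated HepG2 lysate JNK3 with biotin-GST-cJun substrate and 10 uM ATP at room temperature. Loss of anti-phospho-cJun AlphaScreen signal indicates inhibition.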
Background: Bead proximity is the source of the signal in Alpha formats.

A short description of test [7]: Cell Viability - NIH 3T3 (AID 541). Further: nearly all actives have a fitted effect of over 25% in size. Further: potency means the concentration at half of the fitted maximal effect.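 On activity change, negative = cytotoxicity: plate controls were DMSO alone for no effect and tamoxifen positive control for full effect.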 The note with it: NIH 3T3 cell viability, qHTS; activity change, negative = cytotoxicity: at 92.2 µM (top of the series). The essentials: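 NIH 3T3 mouse embryo fibroblasts (1000 cells/well) were plated in complete medium and treated with compound for 40 hr at 37 °C. Viability was read as intracellular ATP by CellTiter-Glo luminescence; AC50 values came from Hill-equation fits of concentration-response data.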

The nature of test [8]: Cell Viability - HUV-EC-C (AID 542). Further: on the % scale 0 is the no-effect control and ±100 the full control effect; nearly all actives have a fitted effect of over 35% in size. The note with it: HUV-EC-C endothelial cell viability, qHTS; series mostly up to 92.2 µM. The essentials: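 HUV-EC-C normal human vascular endothelial cells, 1000 cells/well, pre-incubated 5 hr at 37 °C, then exposed to compounds for 40 hr at 37 °C in complete medium. Viability measured as intracellular ATP by CellTiter-Glo luminescence; AC50 from Hill fits.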

Test [9] can be described thus: Cell Viability - SH-SY5Y (AID 544). Further: nearly all actives have a fitted effect of over 55% in size. Further: potency means the concentration at half of the fitted maximal effect. The note with it: SH-SY5Y neuroblastoma cell viability; series mostly up to 92.2 µM. The essentials: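 Human neuroblastoma SH-SY5Y cells (1500/well) in complete medium were exposed to compounds for 40 hr at 37 °C; intracellular ATP was then quantified by CellTiter-Glo luminescence after 20 min at room temperature. AC50 came from Hill-equation concentration-response fits.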

Test [10] in a line: Cell Viability - Renal Proximal Tubule (AID 545).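 Further: 0% = DMSO only and -100% = 100 µM tamoxifen; nearly all actives have a fitted effect of over 40% in size.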 The note with it: renal proximal tubule cells viability, primary cells of rat origin; series mostly up to 91.7 µM. In a few lines: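 Luminescent ATP signal (CellTiter-Glo) served as the viability read-out after 40 hr compound exposure of freshly isolated rat proximal tubule cells at 37 °C. Concentration-dependent ATP loss was fitted with the Hill equation to give AC50.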

Test [11] in a line: Cell Viability - Mesenchymal (AID 546).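 Further: cells exposed to compound for 40 hours before reading; 0% = DMSO only and -100% = 100 µM tamoxifen.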 The note with it: mesenchymal cells viability, qHTS; series mostly up to 91.7 µM. In a few lines: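 Human kidney mesenchymal cells from normal renal glomeruli, 1000 cells/well, rested 5 hr at 37 °C, then treated 40 hr at 37 °C in complete medium. Cellular ATP read by CellTiter-Glo luminescence; AC50 from Hill-equation fits.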
The nature of test [12]: AP1 Signaling Pathway (AID 357; active means well fitted curve in either direction with a large enough effect, not every such curve was filed as active; further: on the % scale 0 is the no-effect control and ±100 the full control effect). The note with it: ME-180 AP-1-bla reporter, EGF-induced, beta-lactamase ratio, 5 h; at 17.2 µM (top of the series). The essentials: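 In this screen, ME-180 cells in Opti-MEM with 0.5% dialyzed FBS received EC50 EGF and compound titrations for 5 h. AP-1 reporter beta-lactamase was detected via CCF4 ratio, giving AC50 for positive and negative modulators.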

The nature of test [13]: Stat Signaling Pathway (AID 446; active means well fitted curve in either direction with a large enough effect, not every such curve was filed as active;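 further: ME-180 cervical cancer cells given 40 pM IL-6 alongside compound; SIE-controlled beta-lactamase reporter measured as 460/530 nm FRET emission ratio; on the % scale 0 is the no-effect control and ±100 the full control effect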). The note with it: ME-180 SIE beta-lactamase reporter, IL-6 stimulated, 5 h. The essentials: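 Reporter line: ME-180 cervical carcinoma, SIE-beta-lactamase. Treatment: compound with 40 pM IL-6, 5 hrs, 37 C, in low-serum OPTI-MEM with 10 mM HEPES pH 7.3. Detection: 460/530 nm fluorescence.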
In test [14] the target is Glucocorticoid receptor (Homo sapiens) (UniProt P04150). Description: GR-GFP Redistribution (AID 450;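 active means compounds whose dose series gives a full or clear partial fitted curve of increased nuclear translocation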; further: potency means the concentration at half of the fitted maximal effect). The note with it: U2OS GR-GFP nuclear translocation, laser cytometry, 2 h.
Chain of Glucocorticoid receptor (Homo sapiens) (P04150 whole entry, looked up, the tested form may be a part): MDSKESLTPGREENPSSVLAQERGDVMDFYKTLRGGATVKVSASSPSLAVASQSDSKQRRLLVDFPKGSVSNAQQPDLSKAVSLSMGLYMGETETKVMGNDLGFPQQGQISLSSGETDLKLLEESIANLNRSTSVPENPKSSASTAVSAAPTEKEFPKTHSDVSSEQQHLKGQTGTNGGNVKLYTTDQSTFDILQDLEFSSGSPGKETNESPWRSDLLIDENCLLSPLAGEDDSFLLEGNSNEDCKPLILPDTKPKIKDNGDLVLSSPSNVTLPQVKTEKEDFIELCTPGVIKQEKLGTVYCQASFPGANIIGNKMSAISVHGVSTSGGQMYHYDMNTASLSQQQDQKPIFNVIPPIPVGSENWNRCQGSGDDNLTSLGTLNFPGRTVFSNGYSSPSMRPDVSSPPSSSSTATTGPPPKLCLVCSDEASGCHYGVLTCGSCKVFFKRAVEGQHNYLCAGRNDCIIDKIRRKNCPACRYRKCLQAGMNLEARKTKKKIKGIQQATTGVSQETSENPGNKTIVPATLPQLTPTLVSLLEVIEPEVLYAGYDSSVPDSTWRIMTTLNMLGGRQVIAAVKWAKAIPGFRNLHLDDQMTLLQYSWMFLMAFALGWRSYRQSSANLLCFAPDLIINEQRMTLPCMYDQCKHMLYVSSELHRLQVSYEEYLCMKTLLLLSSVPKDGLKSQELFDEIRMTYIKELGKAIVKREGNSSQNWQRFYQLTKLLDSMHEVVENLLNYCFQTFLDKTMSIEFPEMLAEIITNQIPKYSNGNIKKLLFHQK
Test [15] in a line: NFAT Signaling Pathway (AID 444; active means well fitted curve in either direction with a large enough effect, not every such curve was filed as active;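 further: carbachol stimulus at about its EC50 of 1 µM final; on the % scale 0 is the no-effect control and ±100 the full control effect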). The note with it: Jurkat NFAT-bla M1, carbachol, beta-lactamase ratio, 5 h; at 17.2 µM (top of the series). The essentials:
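Jurkat cells with NFAT-driven β-lactamase reporter and co-expressed M1 receptor, stimulated with carbachol (final 1 uM, ~EC50), compound titration, 5 h at 37 °C. CCF4 loaded 1 h at RT; 460/530 nm ratio gave %activity and AC50.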

Test [16] is described as follows: Cell Viability - Hek293 (AID 427;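 active means compounds whose dose-response curve shows a full or clear partial loss of cell viability, called from curve shape rather than a numeric limit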;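 further: potency means the concentration at half of the fitted maximal effect; cells exposed to compound for 40 hours at 37 °C before reading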). The note with it: qHTS. In a few lines:
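Luminescent ATP content (CellTiter-Glo, 20 min at room temperature) was measured after a 40 hr, 37 °C compound exposure of HEK293 cells. AC50 values came from Hill-equation fits of qHTS concentration-response data normalized to DMSO and 100 uM tamoxifen.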

A short description of test [17]: Cell Viability - H-4-II-E (AID 543). Further: on the % scale 0 is the no-effect control and ±100 the full control effect; nearly all actives have a fitted effect of over 35% in size. The note with it: H-4-II-E rat hepatoma viability; series mostly up to 92.2 µM. The essentials:
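Rat hepatoma H-4-II-E cells (1500/well) were plated, incubated 5 hr at 37 °C, then exposed to compounds for 40 hr at 37 °C. Cellular ATP was read by CellTiter-Glo luminescence; AC50 came from Hill-equation fits of concentration-response data.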

Test [18] has as its target Glucocorticoid receptor (Homo sapiens) (UniProt P04150). Description: GR-EFC Redistribution (AID 451; calls by dose curve; further: potency means the concentration at half of the fitted maximal effect). The note with it: CHO-K1 GR-EFC translocation, beta-gal luminescence, 2 h. In a few lines:
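CHO-K1 cells expressing nuclear EA and GR-ED fragments of b-gal; compounds titrated up to 46 uM final, 2 h at 37 C. GR nuclear translocation read as complemented b-gal luminescence after 1 h RT detection.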

For test [19], the target named is Cytochrome P450 1A2 (Homo sapiens) (UniProt P05177). Description: p450-cyp1a2 (AID 410; calls by dose curve;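 further: -100% = full effect of reference inhibitor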). The note with it: recombinant CYP1A2, luciferin-ME demethylation, luminescence; series mostly up to 25.6 µM. The essentials: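 Human CYP1A2 (20nM) demethylated Luciferin-ME at its Km (100uM) in 100mM KPO4. After 10 min compound preincubation, NADPH regeneration ran the reaction 60 min at room temperature. Luciferin was read by luminescence, normalized to 57 uM furafylline.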
Chain of Cytochrome P450 1A2 (Homo sapiens) (P05177 whole entry, looked up): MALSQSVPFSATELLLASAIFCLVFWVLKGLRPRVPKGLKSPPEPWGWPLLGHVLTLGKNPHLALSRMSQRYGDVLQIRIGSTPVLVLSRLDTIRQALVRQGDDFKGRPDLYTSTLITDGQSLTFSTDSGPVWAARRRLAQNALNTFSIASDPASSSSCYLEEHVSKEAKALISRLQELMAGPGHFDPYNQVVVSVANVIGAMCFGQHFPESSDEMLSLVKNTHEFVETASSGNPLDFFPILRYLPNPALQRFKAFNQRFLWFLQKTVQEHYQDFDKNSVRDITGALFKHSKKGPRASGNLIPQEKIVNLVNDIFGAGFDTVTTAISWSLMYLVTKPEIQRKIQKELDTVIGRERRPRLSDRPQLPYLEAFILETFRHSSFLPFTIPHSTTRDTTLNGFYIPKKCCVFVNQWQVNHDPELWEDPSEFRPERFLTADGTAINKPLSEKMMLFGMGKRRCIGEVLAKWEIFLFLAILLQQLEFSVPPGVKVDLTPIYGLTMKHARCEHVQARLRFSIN

In the case of `NC(=O)c1ncn([C@@H]2O[C@H](CO)[C@@H](O)[C@H]2O)n1`, the Potency in test [1] was more than 92 µM; in test [2], more than 92 µM; in test [3], more than 92 µM; in [4], more than 92 µM; in test [5] it was more than 92 µM; in test [7], 25.1 µM (active). Further, the Potency in test [9] is 31.6 µM (active). The Potency result in [6], in test [8] and in test [10] was “inactive” in each case. For the same compound, in [11], the compound was called inactive.
Take `CNCCC(Oc1ccc(C(F)(F)F)cc1)c1ccccc1` (stereo not given): in test [12], the activity change, negative = inhibition was 21.9%. For the same compound, in [13] (at 17.2 µM (top of the series)), the activity, negative = inhibition was 4.05%.
For the compound `CC1=C(/C=C/C(C)=C/C=C/C(C)=C/C(=O)O)C(C)(C)CCC1`, the activity change, negative = inhibition in [12] was -14.6%. Further, the Potency in [14] is more than 20.6 µM.
On to `CCC(=O)c1ccc(O)cc1`, for which the activity change, negative = inhibition in test [12] was -4.26%; in test [15], -1.37%. For the same compound, the activity, negative = inhibition in test [13] (at 17.2 µM (top of the series)) was -0.905%. Moreover, the Potency in test [14] was more than 20.6 µM.
Regarding `CC1(C)[C@@H]2CC[C@@]1(C)C(=O)C2`, the Potency in test [1], in test [2], in [16], in test [3], in test [4] and in test [5] was more than 92 µM each time. Besides, the Potency entry in [6], in test [7], in test [8], in test [17], in test [9] and in test [10] was “inactive” each time. Further, in [11], the compound was classed as inactive.
`Oc1cccc(O)c1`: the Potency in test [1], in test [16], in [3] and in test [4] was more than 92 µM throughout. Besides, the Potency entry in [6], in [7], in [8], in [17] and in test [10] was “inactive” each time. Moreover, the compound was classed as inactive in [11].
For the compound `Cc1cc2nc3c(=O)[nH]c(=O)nc-3n(C[C@H](O)[C@H](O)[C@H](O)CO)c2cc1C`, the Potency in test [1], in test [2], in [16], in [3], in [4] and in test [5] was more than 92 µM throughout. Besides, the Potency result in test [6], in test [7], in [8], in [17], in test [9] and in test [10] was “inactive” throughout. In test [11], the compound was called inactive.
In the case of `CNC(=O)Oc1ccc2c(c1)[C@]1(C)CCN(C)[C@@H]1N2C`, the activity change, negative = inhibition in test [12] was 8.81%; in test [15], 5.79%. Besides, in test [13] (at 17.2 µM (top of the series)), the activity, negative = inhibition was 4.34%.
Regarding `Cc1ncc([N+](=O)[O-])n1CC(O)CCl` (stereo not given), the activity change, negative = inhibition in test [12] was 0.517%; in [15], -27.2%. Besides, in test [13] (at 17.2 µM (top of the series)), the activity, negative = inhibition is 0.729%. The Potency in test [14] is more than 20.6 µM.
Consider `Nc1ncnc2c1ncn2[C@@H]1O[C@H](CO)[C@@H](O)[C@H]1O`, for which the activity change, negative = inhibition in test [15] was -4.17%. In addition, in [14], the Potency is more than 20.6 µM.
For the compound `C[C@]12CC[C@@H]3c4ccc(O)cc4CC[C@H]3[C@@H]1CCC2=O`, the activity change, negative = inhibition in test [12] is -1.97%; in test [15] it was -19.8%. Moreover, the activity, negative = inhibition in test [13] (at 17.2 µM (top of the series)) was -23.3%.
For the compound `O=C(CCCN1CCN(c2ccccn2)CC1)c1ccc(F)cc1`, in [12], the activity change, negative = inhibition is 7.66%. Moreover, in test [13] (at 17.2 µM (top of the series)), the activity, negative = inhibition is -8.71%. The Potency entry in [6] is “inactive”.
For `CN(C)CCCN1c2ccccc2Sc2ccc(Cl)cc21`, the activity change, negative = inhibition in test [15] was -73.6% (active). The activity, negative = inhibition in test [13] (at 17.2 µM (top of the series)) was -1.56% and 4.13%; in test [13] (at 38 µM (top of the series)) it was -20.2%. Further, the Potency in test [14] was more than 20.6 µM; in test [18] it was > 46 µM and > 20.6 µM. Also, the Potency entry in test [6] was “inactive”.
Regarding `CN(C)CCCN1c2ccccc2CCc2ccccc21`, the Potency result in test [19] and in test [6] was “inactive” throughout. Further, the activity, negative = inhibition in test [13] (at 17.2 µM (top of the series)) was 2.6% and 1.4%.
Turning to `CCCCCCCCCCCCOS(=O)(=O)O`, the Potency in [1], in test [2], in test [16], in test [3], in test [4] and in test [5] was more than 92 µM in each case. In addition, the Potency entry in [6], in test [7], in test [8], in [17], in test [9] and in [10] was “inactive” each time. Also, the call in test [11] was inactive.
In the case of `CC12CCC(CC1)C(C)(C)O2`, the Potency in [1], in test [2], in test [16], in test [3], in test [4] and in test [5] was more than 92 µM each time. Also, the Potency result in [6], in test [7], in [8], in test [17], in test [9] and in test [10] was “inactive” throughout. Also, the compound was classed as inactive in test [11].
